Screens: PubChem BioAssay, National Center for Advancing Translational Sciences (NCATS)
Sampled rows, rich in hits. Any-hit rate of the full collection: about 2.3%.
FUS suppressor – rescues growth of FUS-expressing yeast; S. cerevisiae FUS-expressing, growth rescue, OD600, 24 h; Potency, µM (highest dose often 76.6 µM), hits mostly activators; 390,000 compounds, 0.24% hits; AID 1347120;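 also: potency is read from the fitted curve at half-maximal effect; plate controls were DMSO vehicle for no effect and reference control for full effect; nearly all actives have a fitted effect of over 55% in size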
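Cultures pregrown in 2.5% raffinose medium are shifted to minimal medium containing 2% galactose to express toxic FUS. Compounds are tested at several concentrations. After 24hr at 30C, growth is quantified at 600 nm absorbance.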
CCT modulator – changes cytosolic chaperonin activity; purified chaperonin ATPase assay, HTRF ADP detection, 30 min; activity change, % (concentration not given with the values), hits read low; 360,000 compounds, 0.3% hits; AID 651819; in the data active = activity change below about -30%; also: % is scaled to controls: 0 for no effect and ±100 for the full control effect
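TRiC at 40 or 20 nM final (batch-dependent) in 30 mM Tris pH 7.4, 100 mM KCl, 5 mM MgCl2, 1 mM DTT, with compound at single 76 uM and 10 uM ATP, 30 min at 37 deg C. ADP detected by HTRF Transcreener, 665/615 ratio.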
aSyn yeast inh – rescues yeast growth from alpha-synuclein toxicity. Yeast expressing alpha-synuclein, growth rescue, BacTiter-Glo, 24 h. Potency, µM (doses to about 46.1 µM), inactives show at the top dose growth rescue (activation), hits mostly activators. 370,000 compounds, 0.14% hits; also: potency is read from the fitted curve at half-maximal effect; % of control where 0% means no effect; nearly all actives have a fitted effect of over 65% in size
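Readout is rescue of growth in alpha-synuclein-expressing yeast, so inhibitors of toxicity appear as activators. Growth after 24 hr at 30 deg C in galactose medium is quantified by luminescence.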
TDP-43 yeast inh – inhibitors of TDP-43 toxicity in yeast. TDP-43 expressing yeast growth rescue, BacTiter-Glo, 24 h. Potency, µM (top dose mostly 46.1 µM), for the others: at the top dose growth rescue (activation), most hits filed as activators. 410,000 compounds, 1.8% hits; also: potency is read from the fitted curve at half-maximal effect; % of control where 0% means no effect; nearly all actives have a fitted effect of over 50% in size
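In this qHTS, compounds that restore growth of yeast expressing TDP-43 appear as activators. Cells (OD600=0.02, galactose medium, raffinose-pregrown) are incubated with compound 24 hr at 30 deg C and growth is quantified by BacTiter-Glo.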
Abeta yeast res – A-beta toxicity reversal in yeast; Potency, µM (doses to about 46.1 µM), most hits filed as activators; 410,000 compounds, 0.063% hits; AID 1347071; yeast expressing A-beta42, growth rescue, OD600, 48 h; response scale: 0% DMSO, 100% iron-clioquinol control; also: potency is read from the fitted curve at half-maximal effect; nearly all actives have a fitted effect of over 55% in size
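Yeast growth medium received pinned compounds, then yeast cells expressing toxic A-beta were added; plates incubated at 30 C for 48 hr. Growth read as absorbance at 600 nm, normalized to DMSO and equimolar FeCl3 plus clioquinol controls.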
Mm-Cpn inhibitor – M. maripaludis TRiC chaperonin inhibition; purified Mm-Cpn ATPase, ADP Transcreener TR-FRET; 330,000 compounds, 0.031% hits; AID 504842; Potency, µM (titrated, usually from 76.9 µM), for the others: top-dose activity, negative = inhibition, usual class: inhibitors; also: potency is read from the fitted curve at half-maximal effect; % is scaled to controls: 0 for no effect and ±100 for the full control effect; nearly all actives have a fitted effect of over 80% in size
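ATPase turnover read by TR-FRET ADP competition (Eu cryptate antibody/ADP-d2, 665/590 nm): 10uM ATP final, 25nM Mm-CPN final, 30 min 37degC after 10-min compound preincubation, pH 7.4 Tris/KCl/MgCl2/DTT buffer.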
Active calls of the source: *; i = inactive; ? = inconclusive; . = not tested or not shown; [ ] = another dose, or the depositor's remark. Unless noted, calls follow the shape of the dose curve; as a rule, active = well fitted curve in the direction sought with a large enough effect; inconclusive = small, poorly fitted or top-dose-only effect, or another doubt; inactive = no such curve, though single readings can be large; an effect the other way counts as inactive or inconclusive.

SMILES	FUS suppressor	CCT modulator	aSyn yeast inh	TDP-43 yeast inh	Abeta yeast res	Mm-Cpn inhibitor
CC(C)S(=O)(=O)c1oc(-c2cccs2)nc1S(=O)(=O)c1ccc(F)cc1	i	.	.	8.91µM*	i	.
O=C(CCl)N=c1sccn1Cc1ccccc1Cl	i	-0.6	3.8%	22.4µM*	i	-0.4%
COc1ccc(CC(=O)NC(=S)Nc2cccc(C)c2)cc1	i	0.2	18.4%	-6.5%	i	.
COc1ccccc1C/C(N)=N/OC(=O)c1ccco1	i	-1.5	-32.7%	10µM*	i	3.3%
COc1ccc(-c2nc3ccc(Br)cn3c2Cc2ccccc2)cc1OC	i	1.1	-0.7%	14.9%	i	.
Oc1ccc(Cc2ccc(Cl)cc2)c(O)c1	i	0.5	-20.2%	?	i	-0.9%
COc1ccc(-c2ccccc2)cc1NC(=O)C1(C)CCN1C(=O)C(C)C (configuration not stated)	?	-0.6	2.4%	35.5µM*	i	.
Cc1ccsc1C(=O)N1CCC1(C)C(=O)Nc1cccc(C#N)c1 (configuration not stated)	i	0.0	0.7%	0.0%	i	.
Cc1nn(Cc2ccc(C(=O)Nc3ccccc3C(F)(F)F)o2)c(C)c1Br	i	1.9	.	12.6µM*	i	1.3%
O=C(COc1ccccc1)NNC(=S)NC(=O)c1ccccc1	i	0.3	?	3.55µM*	?	-4.3%
Cc1cccc(Cn2nnc3c(=O)[nH]c(C4CCCN(C(=O)c5ccc(C(C)(C)C)cc5)C4)nc32)c1 (configuration not stated)	22.4µM*	.	.	12.3%	i	.
Cc1cc(NC(=O)C2CCCO2)ccc1Br (configuration not stated)	i	-107.3*	3.2%	8.0%[9.22 µM]	i	1.1%
CCc1cc(C(=O)Nc2ccc(S(=O)(=O)NC3=NCCCCC3)cc2)sc1C	25.1µM*	-2.2	-2.8%	-26.8%	i	-10.4%
COc1ccc(C(=O)NCC(c2ccc(N(C)C)cc2)N2CCc3ccccc32)cc1OC (configuration not stated)	i	.	.	17.0%	i	.
COc1ccc(CCNc2nccn(-c3ccc(C)c(C)c3)c2=O)cc1OC	i	.	.	0.0%	i	.
Cc1ccc(C(=O)Nc2ccc(OCc3ccccc3)cc2)cc1[N+](=O)[O-]	i	-2.0	-0.7%	-6.6%	i	1.3%
Cc1ccc(S(=O)(=O)NCC2CN(S(=O)(=O)c3ccc(C)cc3)c3ccccc3C(=O)N2c2ccc(F)cc2)cc1 (configuration not stated)	17.8µM*	.	.	.	.	.
O=C1CSC(=S)N1c1cccc(Br)c1	i	-0.7	1.0%	14.1µM*	i	-1.5%
CCCC[C@H]1C2CC(OC(=O)Nc3ccccc3C(F)(F)F)C(C2)[C@H]2CCCCN21 (some centres not stated)	i	.	.	.	.	.
OC(COc1cccc2ccccc12)CN1CCOCC1 (configuration not stated)	i	-1.0	-3.1%	17.4%	i	.
COc1ccc(S(=O)(=O)N2CN(Cc3ccco3)c3nc4ccccc4nc32)cc1	5.62µM*	-0.3	-1.6%	0.0%	i	-2.9%
O=C(c1ccc(N2CCN(C(=O)c3ccccc3Br)CC2)cc1)c1cccc(F)c1	i	-0.6	19.4%	14.1µM*	i	-13.2%
O=C(O)c1ccc(COc2ccc([N+](=O)[O-])cc2Cl)cc1	?	-1.8	-0.3%	14.2%	i	.
CCCNc1nc(Nc2ccc(C)cc2)nc(N2CCCC2)n1	i	-0.7	1.2%	11.2µM*	i	2.1%
COC(=O)c1ccccc1NC(=O)/C=N/O	i	0.5	6.0%	22.6%	i	-0.9%
SMILES	FUS suppressor	CCT modulator	aSyn yeast inh	TDP-43 yeast inh	Abeta yeast res	Mm-Cpn inhibitor
OC(COc1ccc2ccccc2c1Cl)CN1CCOCC1 (configuration not stated)	i	-31.8*	0.8%	-16.5%	i	?
COc1ccc(CC(=O)N2CCN(c3ccccc3F)CC2)cc1OC	i	0.6	15.1%	.	i	-3.8%
O=C(Nc1ccccc1)c1cc(C2CCCCN2C(=O)CCCc2ccccc2)on1 (configuration not stated)	?	0.7	13.2%	0.0%	i	.
c1ccc(-c2cc(N3CCOCC3)nc(-c3ccccc3)n2)cc1	i	-2.7	-0.6%	-11.6%	i	-0.3%
CCOCCCNc1ncnc2c1cnn2-c1ccc(C)c(C)c1	i	.	.	11.2µM*	i	.
CCOC(=O)c1ccccc1NC(=S)N1CCC(C)CC1	i	-0.8	0.6%	11.2µM*	i	0.4%
Cc1ccc(Sc2c([N+](=O)[O-])ncn2C)cc1	i	-2.8	0.1%	10µM*	i	-5.7%
Cc1cc(SCc2cc(=O)n3ccsc3n2)nc2ccccc12	i	-0.5	1.0%	11.2µM*	i	-0.1%
CC(C)(C)c1nnc(N/N=C/c2ccccc2)n(N)c1=O	.	0.3	-1.2%	0.0%	i	1.4%
COc1ccc(C2C(C(=O)N3CCOCC3)CC(=O)N2c2ccc(OC)cc2)cc1 (configuration not stated)	i	.	.	.	.	.
COc1ccc(-c2cc(-c3nnc(SCC(=O)Nc4ccc(OCc5ccccc5)cc4)n3N)[nH]n2)cc1	i	.	.	.	.	.
COC(=O)[C@]12C[C@H](CC(=O)N3CCCCC3)C(=O)N(Cc3ccco3)C1=C[C@H](C1CCCC1)O[C@@H]2C	i	.	.	.	.	.
Cc1ccc(/C=C/C(=O)c2ccccc2O)cc1	i	0.8	0.3%	7.1%	i	0.1%
Cc1ccc(NC(=O)COC(=O)C2CCN(c3ccc(C(F)(F)F)cn3)CC2)cc1	i	0.9	2.2%	25.1µM*	?	-3.5%
COC(=O)C1CN(C2CC2)CCS(=O)(=O)N1Cc1cn(Cc2ccc(F)cc2)nn1 (configuration not stated)	i	.	.	.	.	.
Clc1ccc(-c2n[nH]c3c2CCCC3)cc1	i	-0.1	9.1%	15.8%	i	0.5%
COC(=O)C1CN(Cc2cn(Cc3ccc(F)cc3)nn2)CCS(=O)(=O)N1Cc1ccccc1 (configuration not stated)	i	.	.	.	.	.
COc1cc2c(cc1OC)CN(C(=O)c1cccc([N+](=O)[O-])c1)CC2	i	-0.6	?	22.4µM*	i	1.5%
CC[C@@H](CCCc1ccccc1OC)CCS(=O)(=O)C(C)(C)C	i	.	.	.	.	.
N/C(=N\OC(=O)CCCc1ccccc1)c1ccc([N+](=O)[O-])cc1	.	-3.0	-5.7%	22.4µM*	i	-2.4%
Cn1ccc2c(-c3ccc4[nH]ccc4c3)cc3c(c21)C1CCC3O1 (configuration not stated)	i	-0.9	14.1%	15.8µM*	i	.
COc1ccc(S(=O)(=O)N(C)C[C@@H]2Oc3c(NC(=O)Nc4ccccc4)cccc3C(=O)N([C@@H](C)CO)C[C@H]2C)cc1	15.8µM*	.	.	.	.	.
CC(C)CC(=O)Nc1ccc(N2CCN(C(=O)c3cccs3)CC2)cc1	i	2.8	0.4%	-21.7%	i	-3.1%
CCOC(=S)SCC(=O)Nc1nccs1	i	-1.6	-7.7%	22.4µM*	i	1.3%
